Source: PubChem BioAssay (EPA / NIEHS)
Activity calls are given as the source filed them. How the source made its calls: active means hit-call score of the fitted dose curve at least 0.9, where 1 is the maximum; inactive means score below 0.9.

Each compound was assayed on Vascular cell adhesion molecule 1 (VCAM1), VCAM1 (gene 7412) (assay: BSK_hDFCGF_VCAM1: BioMAP Diversity Plus: hDFCGF Assay for Vascular cell adhesion molecule 1 (VCAM1) Biomarker Activity (AID 2283065)). Conditions: primary human foreskin fibroblasts; actives raise or lower the signal.
Protocol: BSK_hDFCGF is a cell-based, multiplexed-readout assay that uses foreskin fibroblast, a human skin primary cell, with measurements taken at 24 hours after chemical dosing in a 96-well plate.BSK_hDFCGF_VCAM1 is an assay component measured in the BSK_hDFCGF assay. It measures VCAM-1 antibody related to regulation of gene expression using ELISA technology.Data from the assay component BSK_hDFCGF_VCAM1 was analyzed into 1 assay endpoint. This assay endpoint, BSK_hDFCGF_VCAM1, was analyzed with bidirectional fitting relative to DMSO as the negative control and baseline of activity. Using a type of binding reporter, gain or loss-of-signal activity can be used to understand changes in the signaling as they relate to the gene VCAM1. Furthermore, this assay endpoint can be referred to as a primary readout, because this assay has produced multiple assay endpoints where this one serves a signaling function. To generalize the intended target to other relatable targets, this assay endpoint is annotated to the cell adhesion molecules intended target family, where the subfamily is Immunoglobulin CAM.
The levels of cell surface (or secreted, indicated by the prefix "s") biomarker endpoints were measured by ELISA. Overt cytotoxicity to cells in confluent adherent cultures (all systems other than the BT system) was assessed by measuring total protein levels using sulforhodamine B (SRB) staining in parallel cultures at the time of biomarker measurements, indicated as SRB endpoints. For proliferation assays for adherent cell types, individual cell types are cultured at sub-confluence and relative cell numbers quantified by SRB staining at time points optimized for each system (48 h: 3C and CASM3C systems; 72 h: BT and HDF3CGF systems; 96 h: SAg system). SRB was performed by staining cells with 0.1% SRB after fixation with 10% TCA and reading wells at 560 nm.Viability and proliferation of PBMC (T cells) was quantified by Alamar Blue reduction for the SAg and BT systems. For PBMC viability (referred to as PBMC Cytotoxicity within the assay endpoint names), cells were plated (75,000/well in a 96-well plate) and then chemical samples added for 1 h before addition of activators, SEB and TSST-1 (20 ng/mL final concentration each). Cells were incubated for 90 h. Then, Alamar Blue (20 uL/well) (Invitrogen, Cat DAL1100) was added for 6 h, and the plates were read with a fluorescence microplate reader at 546/580 nm (excitation/emission). For PBMC proliferation, cells were plated and activated as above but incubated for only 16 h prior to addition of Alamar Blue. Plates were read after 6 h.

| SMILES | outcome | AC50 |
| --- | --- | --- |
| Nc1ccc(Cc2ccc(N)cc2)cc1 | inactive | – |
| CCOc1cccc(C2(N3CCN(c4ccccc4)CC3)CCC(C)CC2)c1 (stereo not given) | inactive | – |
| CCN(CC)CCO | inactive | – |
| CN(C)c1ccc(C(=O)c2ccc(N(C)C)cc2)cc1 | inactive | – |
| C=CCc1ccc2c(c1)OCO2 | inactive | – |
| Brc1ccc(Oc2ccccc2)cc1 | inactive | – |
| COC(=O)c1ccccc1N | inactive | – |
| Cc1cc(N=Nc2ccccc2C)ccc1N | – | 23.5 µM (active) |
| Clc1ccc(C(c2ccc(Cl)cc2)C(Cl)(Cl)Cl)cc1 | – | 9.94 µM (active) |
| CC(C)(C)OOC(=O)c1ccccc1 | – | 32.9 µM (active) |
| CNC(=O)Oc1cccc2c1OC(C)(C)C2 | inactive | – |
| O=C(Oc1ccc(Br)cc1)N1CCN2CCC1CC2 | inactive | – |
| COc1cc(C=O)cc2c1[C@H](COC(N)=O)[C@]1(OC(C)=O)ON2C[C@H]2[C@@H]1N2C(C)=O | – | 1 µM (active) |
| COC(=O)Nc1nc2ccccc2[nH]1 | inactive | – |
| CC(C)N(Cc1ccccc1)C(=O)C(C)(C)C | inactive | – |
| Cn1cc(-c2ccccc2)c(=O)c(-c2cccc(C(F)(F)F)c2)c1 | inactive | – |
| ClC1=C(Cl)C2(Cl)C3C(Cl)C=CC3C1(Cl)C2(Cl)Cl (stereo not given) | – | 8.26 µM (active) |
| CC(C)(OOC(C)(C)c1ccccc1)c1ccccc1 | – | 28.8 µM (active) |
| CO[C@@H]1[C@H](OC(=O)NC(=O)CCl)CC[C@]2(CO2)[C@H]1[C@@]1(C)O[C@@H]1CC=C(C)C | – | 4.58 µM (active) |
| CCOC(=O)[C@]1(c2ccccc2)Oc2ccccc2[C@@H]1N | – | 36.6 µM (active) |

| SMILES | outcome | AC50 |
| --- | --- | --- |
| COP(=S)(OC)SCN1C(=O)c2ccccc2C1=O | inactive | – |
| Cc1ccc(N)cc1 | inactive | – |
| [O-][Cl+]O | inactive | – |
| O=C(N[C@H](c1ccccc1)[C@@H]1CN2CCC1CC2)c1c(Cl)ccc(C(F)(F)F)c1Cl | inactive | – |
| CC(C)(C)C(O)(CCc1ccc(Cl)cc1)Cn1cncn1 (stereo not given) | inactive | – |
| CCN(CC)N=O | inactive | – |
| c1ccc(C2CO2)cc1 (stereo not given) | inactive | – |
| CCCSC(=O)N(CCC)CCC | inactive | – |
| CCCCC(CC)COC(=O)c1ccc(C(=O)OCC(CC)CCCC)c(C(=O)OCC(CC)CCCC)c1 (stereo not given) | inactive | – |
| C[C@]12C=CC3=C4CCC(=O)C=C4CC[C@H]3[C@@H]1CC[C@@H]2O | – | 27.7 µM (active) |
| CN(C)C(=O)Nc1ccc(Cl)cc1 | inactive | – |
| CS(=O)(=O)NC(=O)c1cc(Oc2ccc(C(F)(F)F)cc2Cl)ccc1[N+](=O)[O-] | inactive | – |
| N#CC(Br)Br | inactive | – |
| c1ccc(N=Nc2ccccc2)cc1 | inactive | – |
| Nc1ccc(Cl)cc1N | – | 9.2 µM (active) |
| CC(C)(O)c1cnn2c(-c3ccc(F)c(-c4c(F)cccc4C#N)c3)cnc2n1 | inactive | – |
| Nc1ccc(N=Nc2ccccc2)cc1 | – | 20 µM (active) |
| O=C1CCCO1 | inactive | – |
| CCC[CH2][Sn]([Cl])([CH2]CCC)[CH2]CCC | – | 0.148 µM (active) |
| CCC(C)c1ccc(O)cc1 (stereo not given) | inactive | – |
